# Compounds with a hit are over-represented: about 2.9% of the library has one in this group of screens.
# ADAM17 inh: ADAM17 inhibitors, primary screen, biochemical, QFRET; hit rate 0.83% among 370,000; inhibition, % at 6.95 µM; Disintegrin and metalloproteinase domain-containing protein 17 (Homo sapiens), P78536; recombinant ADAM17, EDANS/DABCYL FRET peptide cleavage;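 active = inhibition above the mean of compounds lying between control limits plus 3 SD, set per campaign, cut at about 8.5% in these data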
# PLC-gamma1 inh: PLC-gamma1 enzyme inhibitors, primary screen, biochemical, fluorescence, purified enzyme; AID 720700, 2013; inhibition, % at 12.2 µM; fluorogenic substrate; hit rate 0.84% among 370,000; 1-phosphatidylinositol 4,5-bisphosphate phosphodiesterase gamma-1 (Homo sapiens), P19174; in the data active = inhibition above about 9.5%
# proKLK7 act: proKLK7 zymogen activators, primary screen, biochemical, fluorescence intensity. activation, % at 7 µM. purified proKLK7, EDANS-DABCYL substrate fluorescence; 100% is mature enzyme control, 0% vehicle. AID 652039, 2013. Kallikrein-7 (Homo sapiens), P49862. hit rate 0.9% among 370,000;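 active = activation above the mean of all tested compounds plus 3 SD, computed per campaign excluding outliers beyond control limits, cut at about 13% in these data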
# PLCb3 inh: human PLC-beta3 inhibitors, primary screen, biochemical, fluorescence; AID 720704, 2013; Purified PLC-beta3, fluorogenic substrate; hit rate 0.18% among 370,000; inhibition, % at 12.2 µM; 1-phosphatidylinositol 4,5-bisphosphate phosphodiesterase beta-3 (Homo sapiens), Q01970
# ADAM10 inh: human ADAM10 inhibitors, primary screen, biochemical, QFRET, HTS | hit rate 0.62% among 370,000 | inhibition, % at 7 µM | AID 720582, 2013 | recombinant ADAM10, EDANS/DABCYL FRET peptide cleavage, 3 h;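 active = inhibition above a per-campaign cutoff equal to the mean of compounds falling between control-based bounds plus 3 SD, cut at about 20% in these data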
# PLCgamma1 ctr: PLC-gamma1 enzyme inhibitors, counter-screen for PLC-beta3 inhibitor project, biochemical, fluorescence; shares compounds with PLC-gamma1 inh; purified PLC-gamma1, fluorogenic substrate; inhibition, % at 12.3 µM; hit rate 3.1% among 3,300; AID 743258, 2014; in the data active = inhibition above about 9.5%
# PLCb3 confirm: PLC-beta3 inhibitor confirmation, biochemical, fluorescence, purified enzyme; inhibition, % at 12.3 µM; hit rate 1% among 3,300; fluorogenic substrate fluorescence; shares compounds with PLC-gamma1 inh
# Numbers stand for hits; - = inactive; . = not tested or not shown. Rule as the data show it, unless noted: active = inhibition above about 11%; inactive = the rest.
SMILES,ADAM17 inh,PLC-gamma1 inh,proKLK7 act,PLCb3 inh,ADAM10 inh,PLCgamma1 ctr,PLCb3 confirm
Cc1cc(=O)[nH]c2[nH][nH]c(=O)c12,-,-,-,-,-,.,.
Cc1ccc(C)c(N2CCN(S(=O)(=O)c3ccc4[nH]c(=O)c(=O)[nH]c4c3)CC2)c1,-,17,-,-,-,-,-
COc1ccc(Cl)cc1CC1(C)C(=O)Nc2ccc(-c3ccccc3OC)cc21 (stereo not given),-,-,-,-,-,.,.
O=C(Nc1nc(-c2ccncc2)cs1)c1ccc(S(=O)(=O)N2CCOCC2)cc1,-,13,-,-,-,-,-
C[C@H](O)[C@@H]1C(=O)N2CCc3c([nH]c4c(-c5ccccc5)cccc34)[C@@H]2C[C@@H]1N(C)C(=O)c1cc(Cl)cc(Cl)c1,-,-,-,-,-,.,.
Nc1nc2ncccn2c1-c1ccc(F)cc1,-,-,-,-,-,.,.
COC(=O)[C@]12C[C@H](CC(=O)NCc3cccs3)C(=O)N(CCc3ccc(OC)c(OC)c3)C1=C[C@H](C1CCCC1)O[C@@H]2C,-,-,-,-,-,.,.
C=CC[C@@H](CC(=O)N(CCO)Cc1ccccc1)C(=O)N[C@@H](C)COC(=O)[C@@H](CC=C)CC(=O)OC(C)(C)C,-,11,-,-,-,-,-
CC(C)C(NC(=O)c1ccccc1)C(=O)OCC(=O)N1CCCCC1 (stereo not given),-,-,-,-,-,.,.
CC(=O)Nc1cccc(CP(=O)(c2ccccc2)c2ccccc2)c1,-,13.3,-,-,-,-,-
O=C(CSc1nnc(CCCN2C(=O)c3cccc4cccc(c34)C2=O)n1-c1ccccc1)NCCCN1CCOCC1,-,11,-,-,-,-,-
CC(=O)N1CCCN(C(=O)CCn2nnc3ccccc32)CC1,-,-,-,-,-,.,.
CC1(C)CC(=O)c2sc(NS(=O)(=O)c3ccccc3)nc2C1,-,-,-,-,-,.,.
CS(=O)(=O)n1nc(OC(=O)c2cccs2)cc1N,-,12,-,-,-,-,-
CSCCNC(=O)Nc1c(-c2c(Cl)cccc2Cl)noc1C,-,12.1,-,-,-,-,-
COc1cccc(N2CCN(C(=O)c3oc4ccccc4c3NC(=O)CCc3cc(OC)no3)CC2)c1,-,-,-,-,-,.,.
CC(=O)c1cccc(NC(=O)C2=CC(c3cccs3)=NS(=O)(=O)N2C)c1,-,-,-,-,-,.,.
CC1(C(=O)NS(=O)(=O)c2ccccc2Cl)CCN1C(=O)Cc1ccccc1 (stereo not given),-,-,-,-,-,.,.
COc1ccccc1NC(=O)c1ccccc1S(=O)(=O)c1ccc([N+](=O)[O-])cc1,-,9.8,-,-,-,-,-
CC(Sc1nc2c(c(=O)[nH]1)CCCC2)C(=O)Nc1ccccc1C#N (stereo not given),-,-,-,-,-,.,.
CCOc1ccc(C(=O)Nc2ccc3c(c2)OCCO3)cc1[N+](=O)[O-],-,10,-,-,-,-,-
COc1ccc(/C=C/S(=O)(=O)NC2CCCC2)c(CNC(=O)OC(C)(C)C)c1,-,-,-,-,-,.,.
O=C(Nc1ccc2c(c1)OCO2)O[C@@H]1C[C@H]2CCC(=O)N3CC[C@@H](C1)[C@@H]23,-,-,-,-,-,.,.
S=C(NC1CCCCC1)N1CCc2ccccc2C1,-,9.9,-,-,-,-,-
CCN1C/C(=C\c2cccc([N+](=O)[O-])c2)C(=O)/C(=C/c2cccc([N+](=O)[O-])c2)C1,-,12.5,-,-,-,-,-
SMILES,ADAM17 inh,PLC-gamma1 inh,proKLK7 act,PLCb3 inh,ADAM10 inh,PLCgamma1 ctr,PLCb3 confirm
CCOC(=O)C(NC(=O)CC)(Nc1ccccc1)C(F)(F)F (stereo not given),-,14,-,11,-,-,-
CCOC(=O)c1ccc(NC(=O)CSc2nnc(SCc3cccc4ccccc34)s2)cc1,-,12,-,-,-,-,-
COc1ccccc1CN(C)C(=O)c1cc(C)nc2ccccc12,-,-,-,-,-,.,.
Cc1ccc2cc(CCNC(=O)C3CCCC3)c(=O)[nH]c2c1,-,-,-,11,-,-,-
Cc1nn(C)c(Oc2ccccc2)c1CCNC(=O)C(C)(C)C,-,11.1,-,-,-,-,-
O=C(NCc1ccc(F)cc1)c1cc2c(s1)CCCC2,-,16,-,15,-,-,11
NC(N)=NC(N)=Nc1ccc2ccccc2c1,-,-,-,-,-,.,.
COCCN=C1S/C(=C\c2cc(C)n(-c3ccc(F)cc3F)c2C)C(=O)N1C,-,-,.,-,-,.,.
CCOC(=O)C1=CCC(c2cc3ccccc3[nH]2)NC1 (stereo not given),-,-,-,-,-,.,.
Cc1nonc1NC(=O)c1oc2ccc(F)cc2c1C,-,-,-,-,-,.,.
C(=N/N1CCN(c2ccccc2)CC1)/c1ccco1,-,-,-,-,-,.,.
Cc1ccc([N+](=O)[O-])cc1NC(=O)c1ccccc1,-,-,-,-,-,.,.
COc1ccc(-n2c(N)c(Br)c(=O)[nH]c2=O)cc1,-,11,-,-,-,-,-
CCOC(=O)C1(C(C)(C)CC)CC(CSc2nc3ccccc3[nH]2)OC1=O (stereo not given),-,12.5,-,-,-,-,-
CC(C)C(NC(=O)c1ccccc1)C(=O)OCC(=O)N1CCN(c2ccccc2)CC1 (stereo not given),-,11,-,-,-,-,-
CC(NC(=O)C(c1ccccc1)c1ccccc1)c1ccccc1 (stereo not given),-,16,-,-,-,-,-

# From PubChem
